Reference: the supplement of paper PMC10849652
Of roughly 8,800 targets only a part is listed; those with a hit were picked by preference. About 0.5% of all pairs of compound and target were hits. Unmarked numbers belong to inactive results.

Assays:
Assay in all cases: log2 fold change, soluble protein after heating vs DMSO (PISA); higher = thermal stabilisation; K562 lysate, 10 uM; active = over 0.2 and 3.5 SD of the protein, either way, in both replicates (recomputed)
[1] = compound: Cc1cn(-c2cc(NC(=O)c3ccc(C)c(Nc4nccc(-c5cccnc5)n4)c3)cc(C(F)(F)F)c2)cn1 [nilotinib]
Procedure, shortened: (§1)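 Pellets of K562 cells were dounce-homogenised in PBS pH 7.4 with 1 mM MgCl2, and the crude extract was held at 1 mg/mL protein for a 30 min treatment with 10 μM compound. Aliquots were heated for 3 min over 48°C-58°C and pooled before NP-40 was added to 0.5% at 4°C. The supernatant from 21,000xg for 90 min was quantified by TMTpro 16plex LC-MS/MS with channel sums equalised. Values are reported from duplicates as log-two fold change in thermal stability relative to solvent controls.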

[2] = compound: Cc1nc(Nc2n[nH]c3c2CN(C(=O)N[C@H](CN(C)C)c2ccccc2)C3(C)C)c2sccc2n1
Procedure, shortened: as §1

[3] = compound: Cc1nc(Nc2ncc(C(=O)Nc3c(C)cccc3Cl)s2)cc(N2CCN(CCO)CC2)n1 [dasatinib]
Procedure, shortened: as §1

[4] = compound: Cc1ncc(-c2ccnc(Nc3ccc(S(C)(=O)=O)cc3)n2)n1C(C)C
Procedure, shortened: as §1

[5] = compound: Cn1cc(-c2ccc3c(c2)CCN3C(=O)Cc2cccc(C(F)(F)F)c2)c2c(N)ncnc21
Procedure, shortened: as §1

[6] = compound: Cn1cc(CNCC2CCN(c3ncc(C(=O)NO)cn3)CC2)c2ccccc21 [quisinostat]
Procedure, shortened: as §1

[7] = compound: Cn1cncc1[C@@](N)(c1ccc(Cl)cc1)c1ccc2c(c1)c(-c1cccc(Cl)c1)cc(=O)n2C [tipifarnib]
Procedure, shortened: as §1

[8] = compound: NC(=O)Nc1cc(-c2cccc(F)c2)sc1C(=O)N[C@H]1CCCNC1
Procedure, shortened: as §1

[9] = compound: NC(=O)c1cnc(N[C@@H]2CCCC[C@@H]2N)nc1Nc1cccc(-n2nccn2)c1
Procedure, shortened: as §1

[10] = compound: NC1(c2ccc(-c3nc4ccn5c(=O)[nH]nc5c4cc3-c3ccccc3)cc2)CCC1
Procedure, shortened: as §1

[11] = compound: NCC(=O)Nc1ccc(-n2nc(C(F)(F)F)cc2-c2ccc3c(ccc4ccccc43)c2)cc1
Procedure, shortened: as §1

[12] = compound: O=C(CCCCCCC(=O)Nc1ccccc1)NO [vorinostat]
Procedure, shortened: as §1

[13] = compound: O=C(O)c1ccc2c(c1)nc(Nc1cccc(Cl)c1)c1ccncc12 [silmitasertib]
Procedure, shortened: as §1

[14] = compound: O=C1NC(=O)C(c2cnc3ccccn23)=C1c1cn2c3c(cc(F)cc13)CN(C(=O)N1CCCCC1)CC2
Procedure, shortened: as §1

[15] = compound: c1cn2cc(-c3ccc4cn[nH]c4c3)nc(Nc3ccc(N4CCOCC4)cc3)c2n1 [entospletinib]
Procedure, shortened: as §1

Chain of UniProt O95926 (O95926 whole entry, looked up): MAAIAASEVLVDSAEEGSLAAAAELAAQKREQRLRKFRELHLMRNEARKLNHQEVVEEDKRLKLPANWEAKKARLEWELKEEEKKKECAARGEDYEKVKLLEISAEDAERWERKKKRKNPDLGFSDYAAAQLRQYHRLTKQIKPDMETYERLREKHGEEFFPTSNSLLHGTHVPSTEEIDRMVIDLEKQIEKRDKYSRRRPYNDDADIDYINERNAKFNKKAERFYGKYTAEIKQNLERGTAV
Chain of UniProt Q96BD8 (Q96BD8 whole entry, looked up): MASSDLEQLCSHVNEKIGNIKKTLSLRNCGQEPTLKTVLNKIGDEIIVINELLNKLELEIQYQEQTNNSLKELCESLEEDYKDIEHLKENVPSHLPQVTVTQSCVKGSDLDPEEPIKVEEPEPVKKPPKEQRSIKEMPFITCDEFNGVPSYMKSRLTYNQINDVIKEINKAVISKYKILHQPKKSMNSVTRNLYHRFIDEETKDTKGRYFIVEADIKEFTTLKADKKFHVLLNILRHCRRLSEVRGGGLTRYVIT
Chain of UniProt Q8TBC3 (Q8TBC3 whole entry, looked up): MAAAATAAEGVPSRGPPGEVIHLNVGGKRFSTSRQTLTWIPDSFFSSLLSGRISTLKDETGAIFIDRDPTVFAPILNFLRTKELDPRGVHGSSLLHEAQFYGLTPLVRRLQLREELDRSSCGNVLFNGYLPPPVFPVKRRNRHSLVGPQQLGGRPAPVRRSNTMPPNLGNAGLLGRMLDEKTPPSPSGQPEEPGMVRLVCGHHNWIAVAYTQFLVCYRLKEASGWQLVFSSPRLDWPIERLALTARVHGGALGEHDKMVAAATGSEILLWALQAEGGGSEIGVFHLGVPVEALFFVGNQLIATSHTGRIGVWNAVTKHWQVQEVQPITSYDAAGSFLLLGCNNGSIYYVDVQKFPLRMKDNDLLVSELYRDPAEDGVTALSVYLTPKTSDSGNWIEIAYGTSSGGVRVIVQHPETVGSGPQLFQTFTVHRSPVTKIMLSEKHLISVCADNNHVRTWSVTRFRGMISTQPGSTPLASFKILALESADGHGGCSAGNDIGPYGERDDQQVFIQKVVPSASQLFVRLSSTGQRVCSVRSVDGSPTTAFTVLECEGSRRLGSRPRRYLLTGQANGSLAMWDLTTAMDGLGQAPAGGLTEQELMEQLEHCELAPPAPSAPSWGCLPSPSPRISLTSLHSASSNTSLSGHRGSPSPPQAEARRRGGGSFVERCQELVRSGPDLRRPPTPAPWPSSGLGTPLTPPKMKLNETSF
Chain of UniProt Q13586 (Q13586 whole entry, looked up): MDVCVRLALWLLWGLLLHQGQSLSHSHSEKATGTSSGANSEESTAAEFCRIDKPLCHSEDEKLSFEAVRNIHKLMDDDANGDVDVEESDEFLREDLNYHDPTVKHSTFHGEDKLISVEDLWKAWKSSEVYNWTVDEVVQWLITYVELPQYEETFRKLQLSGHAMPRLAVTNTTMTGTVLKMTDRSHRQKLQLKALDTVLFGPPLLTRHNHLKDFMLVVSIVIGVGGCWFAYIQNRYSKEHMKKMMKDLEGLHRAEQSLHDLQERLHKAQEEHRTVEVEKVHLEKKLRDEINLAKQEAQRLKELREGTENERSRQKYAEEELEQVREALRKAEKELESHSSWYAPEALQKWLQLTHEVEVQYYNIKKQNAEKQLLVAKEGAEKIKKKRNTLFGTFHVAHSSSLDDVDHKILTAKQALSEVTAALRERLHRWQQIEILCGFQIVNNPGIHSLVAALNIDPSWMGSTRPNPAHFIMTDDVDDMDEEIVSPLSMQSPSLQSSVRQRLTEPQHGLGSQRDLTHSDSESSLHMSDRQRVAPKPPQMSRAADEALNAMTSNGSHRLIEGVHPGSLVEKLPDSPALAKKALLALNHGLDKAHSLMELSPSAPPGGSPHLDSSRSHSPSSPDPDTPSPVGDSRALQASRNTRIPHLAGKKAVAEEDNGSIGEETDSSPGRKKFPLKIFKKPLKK

Row | Target | log2 fold change [1] | log2 fold change [2] | log2 fold change [3] | log2 fold change [4] | log2 fold change [5] | log2 fold change [6] | log2 fold change [7] | log2 fold change [8] | log2 fold change [9] | log2 fold change [10] | log2 fold change [11] | log2 fold change [12] | log2 fold change [13] | log2 fold change [14] | log2 fold change [15]
1 | STIM1 (UniProt Q13586) | -0.031 | -0.019 | -0.03 | 0.001 | -0.027 | 0.023 | -0.012 | 0.009 | 0 | -0.031 | 0.026 | 0.126 | -0.01 | 0.018 | -0.025
2 | SHKBP1 (UniProt Q8TBC3) | 0.055 | 0.098 | 0.117 | -0.072 | -0.011 | -0.039 | 0.088 | -0.016 | 0.007 | -0.096 | -0.031 | -0.069 | -0.06 | 0.01 | -0.218
3 | SYF2 (UniProt O95926) | -0.023 | 0 | -0.036 | 0.005 | 0.003 | -0.008 | 0.046 | -0.016 | 0.04 | -0.106 | -0.047 | 0.092 | -0.059 | -0.014 | -0.059
4 | SKA1 (UniProt Q96BD8) | -0.095 | 0.052 | -0.034 | 0.023 | -0.032 | -0.104 | 0.039 | 0.038 | -0.042 | 0.014 | 0.057 | -0.586 (active) | -0.036 | -0.07 | -0.021
5 | STK39 (UniProt Q9UEW8) | -0.104 | 0.071 | -0.045 | -0.024 | 0.046 | -0.084 | -0.053 | 0.053 | 0.058 | -0.082 | -0.01 | -0.633 (active) | 0.028 | -0.006 | -0.026
